Experimental data: PubChem BioAssay (Tox21)
Inconclusive results are not listed. Entries that show only a call come without a potency. Some structures have more than one record in an assay (separate samples or runs), and their calls can disagree. The source made the active and inactive calls. Unless noted, the call rests on the fitted dose curve.

Assays:
[1] = Nuclear factor erythroid 2-related factor 2/antioxidant responsive element (Nrf2/ARE) small molecule agonists: qHTS cell viability counter screen in human keratinocytes (AID 1919968; active means well fitted curve in the direction sought with a large enough effect in the repeat runs; an effect the other way counts as inactive or inconclusive; further: nearly all actives have a fitted effect of over 55% in size; further: potency means the concentration at half of the fitted maximal effect)
Summary of the method: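 KeratinoSens HaCaT cells, 1,500/well, preincubated 5 h, then exposed to compounds in DMSO for 23 h at 37 C/5% CO2. Viability read as CellTiter-Fluor fluorescence after 1 h, in the same wells as the ARE-luciferase read.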

[2] = biological target: KiSS-1 receptor (Homo sapiens) (UniProt Q969F8); assay: Human kisspeptin (KISS1R) small molecule agonists, calcium flux assay in KISS1R-HEK293 cells (AID 1920064; active means well fitted curve in the direction sought with a large enough effect in the repeat runs; an effect the other way counts as inactive or inconclusive)
Summary of the method: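 HEK293 cells stably expressing human KISS1R were loaded with calcium dye for 1 h at 37 C, then given compound; fluorescence (Ex/Em 480/540) was read kinetically for 3 min. Fifteen concentrations, triplicate.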

[3] = G protein-coupled receptor (GPCR) small molecule agonists, calcium flux assay: HEK293 wild type cell line counter screen (AID 1920065)
Summary of the method: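 Wild-type HEK293 cells plated 18 h, loaded with calcium dye 1 h at 37 C, then compounds added in agonist mode (ATP as positive control). Kinetic fluorescence Ex/Em 480/540 recorded 3 min at 1 sec intervals; 15 concentrations, triplicate.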

[4] = p53 small molecule agonists, cell-based qHTS assay with human liver microsomes (AID 1963577)
Summary of the method: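 p53RE-bla cells, 4,000/well, compound added after 5 h, with human liver microsomes 0.5 mg/mL and NADPH 0.5 mg/mL final; 16 h at 37 C, then LiveBLAzer 2 h RT, fluorescence.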

[5] = p53 small molecule agonists, cell-based qHTS assay with rat liver microsomes (AID 1963578)
Summary of the method: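 p53RE-bla cells, 4,000/well, pre-incubated 5 h, then given compounds plus rat liver microsomes (0.5 mg/mL final) and NADPH (0.5 mg/mL final). Incubation 16 h at 37 C; beta-lactamase reporter read by LiveBLAzer fluorescence after 2 h at room temperature.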

[6] = p53 small molecule agonists, cell-based qHTS assay with human liver microsomes: qHTS cell viability counter screen (AID 1963579); further: nearly all actives have a fitted effect of over 45% in size; further: potency means the concentration at half of the fitted maximal effect
Summary of the method: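 p53RE-bla cells, 4,000/well, dosed 5 hours after plating, with human liver microsomes (0.5 mg/mL final) plus NADPH (0.5 mg/mL final), 16 hours at 37 C. Viability read as CellTiter-Glo luminescence after 30 min at room temperature.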

[7] = p53 small molecule agonists, cell-based qHTS assay with rat liver microsomes: qHTS cell viability counter screen (AID 1963580); further: nearly all actives have a fitted effect of over 45% in size; further: potency means the concentration at half of the fitted maximal effect
Summary of the method: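 HCT-116 p53RE-bla, 4,000 cells/well, 5 h pre-incubation; cpd + rat liver microsomes 0.5 mg/mL + NADPH 0.5 mg/mL (final); 16 h, 37 C; CellTiter-Glo, 30 min RT; luminescence.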

[8] = p53 small molecule agonists, cell-based qHTS assay: qHTS cell viability counter screen (AID 1963581); further: nearly all actives have a fitted effect of over 45% in size; further: potency means the concentration at half of the fitted maximal effect
Summary of the method: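 p53RE-bla HCT-116 cells, compounds added 5 h after plating and incubated 16 h at 37 C. Cytotoxicity measured in the same wells as intracellular ATP by CellTiter-Glo luminescence after 30 min at room temperature.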

[9] = biological target: 5-hydroxytryptamine receptor 2A (Homo sapiens) (UniProt P28223); assay: 5-hydroxytryptamine receptor 2A (HTR2A) small molecule antagonists, cell-based qHTS assay (AID 1963586); further: nearly all actives have a fitted effect of over 45% in size; further: potency means the concentration at half of the fitted maximal effect
Summary of the method: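 Antagonist-mode intracellular calcium assay: DOI (4 nM) added after 5 min compound pre-incubation at room temperature to dye-loaded HTR2A-CHO cells. Fluorescence followed for 3 min, sampled every second.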

[10] = biological target: 5-hydroxytryptamine receptor 2A (Homo sapiens) (UniProt P28223); assay: 5-hydroxytryptamine receptor 2A (HTR2A) small molecule agonists, cell-based qHTS assay (AID 1963587); further: nearly all actives have a fitted effect of over 30% in size; further: potency means the concentration at half of the fitted maximal effect
Summary of the method: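 Kinetic calcium-flux fluorescence (2 min, 1 sec intervals) after compound addition in agonist mode. HTR2A-CHO cells were cultured 18 h, then dye-loaded 1 h at 37 C.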

[11] = biological target: Muscarinic acetylcholine receptor M1 (Homo sapiens) (UniProt P11229); assay: Cholinergic receptor muscarinic 1 (CHRM1) small molecule antagonists, cell-based qHTS assay (AID 1963588); further: nearly all actives have a fitted effect of over 40% in size
Summary of the method: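 CHRM1-CHO calcium-flux assay, antagonist mode. Cells were seeded 18 h, dye-loaded 1 h at 37 C and given compound for 5 min at RT, then acetylcholine was added at 50nM. FDSS fluorescence was read 3 min; 15 concentrations, three runs.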

[12] = biological target: Muscarinic acetylcholine receptor M1 (Homo sapiens) (UniProt P11229); assay: Cholinergic receptor muscarinic 1 (CHRM1) small molecule agonists, cell-based qHTS assay (AID 1963589); further: nearly all actives have a fitted effect of over 35% in size; further: potency means the concentration at half of the fitted maximal effect
Summary of the method: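 CHO cells stably expressing human CHRM1 were loaded with calcium dye for 1 h at 37 C, then compound was added in agonist mode. Intracellular calcium fluorescence was followed kinetically at 1 s intervals. Fifteen concentrations were tested in three independent runs.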

[13] = cAMP Responsive Elements (CRE) small molecule agonists, cell-based qHTS assay (AID 1963590)
Summary of the method: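 CRE-bla HEK 293T cells, 2,000/well in DMEM with 10% dialyzed FBS and 25 mM HEPES, pre-incubated 18 h at 37 C, then exposed to compound 3 h at 37 C. Beta-lactamase reporter read with LiveBLAzer B/G FRET substrate after 2 h at room temperature.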

[14] = cAMP Responsive Elements (CRE) small molecule antagonists, cell-based qHTS assay (AID 1963591; active means well fitted inhibition curve with a large enough effect in the signal ratio in the repeat runs, not every such curve was filed as active; the % refers to the signal ratio)
Summary of the method: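 CRE-bla HEK293T cells plated 18 h, then given compound plus NKH477 at 0.25 uM final for 3 h at 37C. Beta-lactamase reporter read with LiveBLAzer B/G FRET substrate after 2 h at room temperature.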

[15] = biological target: Beta-2 adrenergic receptor (Homo sapiens) (UniProt P07550); assay: Adrenergic beta2 receptor (ADRB2) small molecule antagonists, cell-based qHTS assay (AID 1963592); further: series mostly up to about 92 µM; nearly all actives have a fitted effect of over 50% in size
Summary of the method: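 Cells (CHO, stable ADRB2 overexpression) incubated 18-20hr at 37C; compounds added from DMSO; agonist mix (1nM isoproterenol, 100uM IBMX, 25uM Ro-20-1724) added; 0.5hr RT; d2-cAMP and anti-cAMP-cryptate added; 1hr RT; 665/615 nm read.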

[16] = biological target: Beta-2 adrenergic receptor (Homo sapiens) (UniProt P07550); assay: Adrenergic beta2 receptor (ADRB2) small molecule agonists, cell-based qHTS assay (AID 1963593);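 further: CHO cells stably overexpressing human ADRB2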
Summary of the method: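 CHO cells stably over-expressing ADRB2 were plated overnight at 37C, then dosed with compounds plus a stimulation mix containing 100uM IBMX and 25uM Ro-20-1724 for 0.5hr at room temperature. cAMP was measured by HTRF competition, 1hr.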

[17] = biological target: D(2) dopamine receptor (Homo sapiens) (UniProt P14416); assay: Dopamine D2 receptor (DRD2) small molecule antagonists, cell-based qHTS assay (AID 1963595; active means well fitted inhibition curve with a large enough effect in the signal ratio in the repeat runs, with a control signal flat; the % refers to the signal ratio)
Summary of the method: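 Cells were plated and grown for 24 h at 37 °C. Ro20-1724 (0.1 mM final) went in first, then compound for 10 min. NKH477 (200 nM) with quinpirole (12 nM) followed for 30 min at RT, then HTRF detection reagents for 1 h.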

[18] = p53 small molecule agonists, cell-based qHTS assay (AID 1963582; active means well fitted activation curve with a large enough effect in the signal ratio in the repeat runs, not every such curve was filed as active; the % refers to the signal ratio)
Summary of the method: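 p53RE-bla reporter cells, compounds added in DMSO after 5 h plating, incubated 16 h at 37 C. Beta-lactamase read via 2 h room-temperature LiveBLAzer B/G FRET substrate, fluorescence intensity.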

[19] = biological target: D(2) dopamine receptor (Homo sapiens) (UniProt P14416); assay: Dopamine D2 receptor (DRD2) small molecule agonists, cell-based qHTS assay (AID 1963594); further: nearly all actives have a fitted effect of over 35% in size
Summary of the method: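 cAMP accumulation in DRD2-HEK293 cells measured by HTRF after 1 h detection; compounds added 10 min before NKH477 (200nM […]) forskolin-analogue stimulation, 30 min at room temperature, with Ro20-1724 present at 0.1 mM final.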

Sequence of Beta-2 adrenergic receptor (Homo sapiens) (P07550 whole entry, looked up): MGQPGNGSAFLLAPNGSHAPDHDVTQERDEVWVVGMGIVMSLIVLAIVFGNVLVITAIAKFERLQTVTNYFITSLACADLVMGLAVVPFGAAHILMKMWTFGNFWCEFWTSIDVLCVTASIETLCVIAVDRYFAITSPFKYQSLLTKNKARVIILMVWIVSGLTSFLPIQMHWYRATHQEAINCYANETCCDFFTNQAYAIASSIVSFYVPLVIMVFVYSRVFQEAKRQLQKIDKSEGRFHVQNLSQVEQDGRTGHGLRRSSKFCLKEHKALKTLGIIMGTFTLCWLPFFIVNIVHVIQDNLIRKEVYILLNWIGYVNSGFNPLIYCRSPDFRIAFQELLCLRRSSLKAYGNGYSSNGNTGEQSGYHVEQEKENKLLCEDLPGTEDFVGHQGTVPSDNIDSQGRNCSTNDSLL
Sequence of Muscarinic acetylcholine receptor M1 (Homo sapiens) (P11229 whole entry, looked up): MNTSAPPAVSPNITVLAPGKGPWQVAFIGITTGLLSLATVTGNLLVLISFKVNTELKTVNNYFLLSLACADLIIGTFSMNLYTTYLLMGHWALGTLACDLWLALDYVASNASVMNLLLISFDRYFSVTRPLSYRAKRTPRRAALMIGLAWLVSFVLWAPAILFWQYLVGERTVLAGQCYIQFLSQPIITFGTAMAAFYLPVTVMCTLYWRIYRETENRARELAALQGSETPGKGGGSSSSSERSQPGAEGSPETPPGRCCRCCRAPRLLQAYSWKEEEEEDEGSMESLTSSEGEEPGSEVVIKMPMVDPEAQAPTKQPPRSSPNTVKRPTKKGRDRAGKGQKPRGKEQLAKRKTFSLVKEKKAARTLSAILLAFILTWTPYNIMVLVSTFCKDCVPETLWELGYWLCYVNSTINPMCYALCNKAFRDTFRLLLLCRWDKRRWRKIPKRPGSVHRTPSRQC
Sequence of KiSS-1 receptor (Homo sapiens) (Q969F8 whole entry, looked up): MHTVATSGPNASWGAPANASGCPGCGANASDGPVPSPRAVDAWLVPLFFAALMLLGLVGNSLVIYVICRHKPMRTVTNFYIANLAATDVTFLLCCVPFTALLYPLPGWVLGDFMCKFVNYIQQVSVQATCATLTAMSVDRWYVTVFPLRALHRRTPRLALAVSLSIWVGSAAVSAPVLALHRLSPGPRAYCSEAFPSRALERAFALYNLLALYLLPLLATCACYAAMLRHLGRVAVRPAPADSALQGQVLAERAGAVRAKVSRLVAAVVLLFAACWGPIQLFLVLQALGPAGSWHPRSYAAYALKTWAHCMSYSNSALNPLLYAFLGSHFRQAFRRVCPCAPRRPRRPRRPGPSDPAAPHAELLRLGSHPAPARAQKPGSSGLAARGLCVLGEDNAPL
Sequence of D(2) dopamine receptor (Homo sapiens) (P14416 whole entry, looked up): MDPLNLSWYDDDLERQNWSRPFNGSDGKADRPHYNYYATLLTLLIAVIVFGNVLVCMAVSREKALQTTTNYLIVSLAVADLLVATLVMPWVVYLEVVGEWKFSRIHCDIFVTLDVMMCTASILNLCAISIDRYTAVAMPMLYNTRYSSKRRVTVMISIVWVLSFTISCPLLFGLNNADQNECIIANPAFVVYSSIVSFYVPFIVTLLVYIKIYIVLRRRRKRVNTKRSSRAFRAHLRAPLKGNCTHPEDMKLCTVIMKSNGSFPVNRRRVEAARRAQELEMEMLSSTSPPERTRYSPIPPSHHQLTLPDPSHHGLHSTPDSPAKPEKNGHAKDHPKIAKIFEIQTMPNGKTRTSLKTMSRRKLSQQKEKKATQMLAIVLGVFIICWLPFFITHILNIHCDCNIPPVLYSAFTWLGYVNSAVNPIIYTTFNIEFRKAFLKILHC
Sequence of 5-hydroxytryptamine receptor 2A (Homo sapiens) (P28223 whole entry, looked up): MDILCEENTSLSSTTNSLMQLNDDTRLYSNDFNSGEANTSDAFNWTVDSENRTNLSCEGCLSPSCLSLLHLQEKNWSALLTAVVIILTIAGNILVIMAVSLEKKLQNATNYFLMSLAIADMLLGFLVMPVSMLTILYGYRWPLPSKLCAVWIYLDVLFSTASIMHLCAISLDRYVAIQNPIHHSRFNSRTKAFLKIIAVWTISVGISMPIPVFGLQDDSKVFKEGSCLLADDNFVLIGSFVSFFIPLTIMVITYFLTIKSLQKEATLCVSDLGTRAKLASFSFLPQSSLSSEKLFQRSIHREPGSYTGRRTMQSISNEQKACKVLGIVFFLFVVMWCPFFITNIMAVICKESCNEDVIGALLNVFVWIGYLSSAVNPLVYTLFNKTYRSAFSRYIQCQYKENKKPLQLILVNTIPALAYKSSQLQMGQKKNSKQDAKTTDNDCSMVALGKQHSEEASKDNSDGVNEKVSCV

Compound	Potency [1]	Potency [2]	Potency [3]	Potency [4]	Potency [5]	Potency [6]	Potency [7]	Potency [8]	Potency [9]	Potency [10]	Potency [11]	Potency [12]	Potency [13]	Potency [14]	Potency [15]	Potency [16]	Potency [17]	Potency [18]	Potency [19]
O=P(O)(Oc1ccccc1)Oc1ccccc1	inactive	inactive	inactive	inactive	inactive	inactive	inactive	inactive	inactive	inactive	inactive	inactive	inactive	inactive	inactive	inactive	inactive		
Cc1cccc(N)c1N	inactive	inactive	inactive	inactive	inactive	inactive	inactive	inactive	inactive	inactive	inactive	inactive	inactive	inactive	inactive	inactive	inactive	inactive	inactive
CCCCOC(=O)COC(=O)c1ccccc1C(=O)OCCCC	inactive	inactive	inactive	inactive	inactive		inactive			inactive	inactive	inactive	inactive	inactive	inactive		inactive	inactive	inactive
CC(C)(C)CC(C)(C)c1ccc(O)cc1	27.3 µM (active)	inactive	inactive	inactive	inactive	16.2 µM (active) and inactive	37.4 µM (active) and inactive	43.2 µM (active)	18.8 µM (active) and inactive	34.7 µM (active)		49 µM (active) and inactive			inactive				inactive
